Among the test systems are BT-549 breast; MDA-MB-435 melanoma; SW-620 colon; MCF7 breast; HCT-116 colon; HCC-2998 colon; KM12 colon.
Holding throughout (assay): NCI-60 one-dose screen, 48 h (100 = growth as untreated, 0 = no growth, -100 = all killed)
Holding throughout (details): 10 µM unless noted

The panel holds about 83,000 compounds, 20% with a hit somewhere; the sample as a whole holds those more often.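 96-well plates, one dose, 48 hours. Percent growth reported; active if below 10.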 A number with no mark means an inactive call. Calls of active or inactive are those of the source.

With `C/C=C(/C)C(=O)OC1C=C(CO)C(=O)C(OC(=O)/C(C)=C\C)C1C(C)C` (configuration not stated), the growth in the assay on BT-549 breast was -32.7% (active); in the assay on MDA-MB-435 melanoma it was -78.7% (active); in the assay on SW-620 colon, -59% (active); with MCF7 breast, -16.6% (active); in the assay on HCT-116 colon it was -76.1% (active); in the assay with HCC-2998 colon, -85.9% (active). Further, in the assay with KM12 colon, the growth is -41.3% (active).
As to `COc1cc(-c2c3c(cn2CCN2CCCCC2)-c2oncc2CC3)cc(OC)c1OC`, the growth in the assay with BT-549 breast was 105%; in the assay with MDA-MB-435 melanoma it was 101%; with SW-620 colon, 95.2%; in the assay on MCF7 breast it was 91%; in the assay on HCT-116 colon, 89.5%; in the assay with HCC-2998 colon, 106%. Moreover, the growth in the assay with KM12 colon was 107%.
In the case of `c1ccc(Nc2ncc3c(n2)-c2cccn2CC3)cc1`, the growth is 102% in the assay on BT-549 breast; 105% in the assay on MDA-MB-435 melanoma; 102% in the assay on SW-620 colon; 13.4% with MCF7 breast; 92% in the assay on HCT-116 colon; 47.5% in the assay with HCC-2998 colon. For the same compound, in the assay on KM12 colon, the growth is 27.9%.
As to `Clc1ccc(N/N=C/c2ccccn2)nc1`, the growth in the assay on BT-549 breast was 23.4%; with MDA-MB-435 melanoma, 24.4%; in the assay on SW-620 colon, 36.7%; in the assay on MCF7 breast, 0.994% (active); in the assay on HCT-116 colon, 11.1%; with HCC-2998 colon, 24.5%. Moreover, the growth in the assay on KM12 colon is 24.9%.
As for `COC(=O)c1ccc2[nH]c(O)c(C(=Nc3ccc(N(C)C(=O)CN4CCN(C)CC4)cc3)c3ccc4c(c3)OCO4)c2c1`, the growth with BT-549 breast is 3.64% (active); with MDA-MB-435 melanoma it was 21.2%; in the assay on SW-620 colon, 0.696% (active); in the assay on MCF7 breast, 11.1%; in the assay on HCT-116 colon, 0.577% (active); in the assay on HCC-2998 colon, 16%. Also, in the assay with KM12 colon, the growth is 4.89% (active).
Turning to `COc1ccc2cnc(N)c(C#Cc3cc(C(=O)Nc4ccc(CN5CCN(C)CC5)c(C(F)(F)F)c4)cnc3C)c2c1`, the growth in the assay on BT-549 breast was 54.7%; in the assay with MDA-MB-435 melanoma, 26.2%; in the assay with SW-620 colon, 13.8%; in the assay on MCF7 breast it was 39%; in the assay on HCT-116 colon, 20.5%; with HCC-2998 colon it was 86.1%. For the same compound, the growth with KM12 colon was 11%.
In the case of `CC(C)(C)OC(=O)N1C/C(=C\c2ccccc2)C(=O)/C(=C/c2ccccc2)C1`, the growth in the assay with BT-549 breast is 91.5%; in the assay with MDA-MB-435 melanoma it was 102%; with SW-620 colon it was 93.7%; in the assay on MCF7 breast it was 78.1%; in the assay on HCT-116 colon it was 80.7%; in the assay with HCC-2998 colon, 103%. Further, the growth in the assay on KM12 colon is 108%.
For `COC(=O)c1ccc2[nH]c(O)c(C(=Nc3ccc(N(C)C(=O)CN4CCN(C)CC4)cc3)c3ccc(N)cc3)c2c1`, the growth was 81.5% in the assay on BT-549 breast; 90.6% with MDA-MB-435 melanoma; 70.3% in the assay on SW-620 colon; 40.7% with MCF7 breast; 41.4% in the assay on HCT-116 colon; 108% in the assay with HCC-2998 colon. For the same compound, the growth in the assay with KM12 colon was 18.4%.
Regarding `C/C(=N\Nc1cccc(Cl)n1)c1ccccn1`, the growth was 22.9% in the assay on BT-549 breast; 31.3% in the assay on MDA-MB-435 melanoma; 32.5% in the assay on SW-620 colon; 10.1% in the assay on MCF7 breast; 10% with HCT-116 colon; 32.6% with HCC-2998 colon. In addition, the growth with KM12 colon is 25.8%.
As to `COC(=O)c1ccc2[nH]c(O)c(C(=Nc3ccc(N(C)C(=O)CN4CCN(C)CC4)cc3)c3ccc(CCO)cc3)c2c1`, the growth in the assay on BT-549 breast is 20.6%; with MDA-MB-435 melanoma it was 60.8%; with SW-620 colon it was 27.9%; in the assay with MCF7 breast, 26.3%; with HCT-116 colon, 9.37% (active); in the assay on HCC-2998 colon, 53.2%. The growth in the assay with KM12 colon was 18.5%.
In the case of `Clc1ccc(N/N=C(/c2ccccc2)c2ccccn2)nc1`, the growth was 55% in the assay with BT-549 breast; 57.3% in the assay with MDA-MB-435 melanoma; 44.8% with SW-620 colon; -1.28% (active) with MCF7 breast; 5.31% (active) with HCT-116 colon; 45.1% in the assay with HCC-2998 colon. Further, the growth with KM12 colon was 43.2%.
As to `COc1cccc(CNC(=O)c2cccc(C3CC(=O)c4c(cc(OC)c(OC)c4OC)O3)c2)c1` (configuration not stated), the growth was 32.8% with BT-549 breast; -42.4% (active) in the assay with MDA-MB-435 melanoma; 34.9% in the assay on SW-620 colon; 25.3% with MCF7 breast; 18.5% in the assay with HCT-116 colon; 95.2% in the assay on HCC-2998 colon. The growth in the assay on KM12 colon is 41.8%.
Regarding `Cc1nc2c(nnn2-c2ccccc2)c2nc(-c3ccc(Cl)cc3)oc(=O)c12`, the growth in the assay on BT-549 breast was 107%; with MDA-MB-435 melanoma it was 106%; with SW-620 colon, 107%; in the assay with MCF7 breast it was 95.2%; with HCT-116 colon, 109%; in the assay with HCC-2998 colon, 111%. Further, the growth in the assay on KM12 colon is 113%.
With `CC(=O)OCC1O[C@@H](OC(C)=O)[C@@H](NC(=O)NS(=O)(=O)c2ccccc2)C(OC(C)=O)[C@@H]1OC(C)=O` (some centres not stated), the growth is 102% in the assay with BT-549 breast; 105% with MDA-MB-435 melanoma; 111% with SW-620 colon; 92.6% in the assay on MCF7 breast; 108% with HCT-116 colon; 113% in the assay on HCC-2998 colon. Besides, the growth in the assay with KM12 colon is 105%.
In the case of `O=C1c2ccccc2CCc2ccccc21`, the growth in the assay with BT-549 breast is 99%; in the assay with MDA-MB-435 melanoma, 100%; in the assay on SW-620 colon, 99.3%; in the assay with MCF7 breast, 94.9%; in the assay with HCT-116 colon it was 98.2%; with HCC-2998 colon, 97.5%. The growth with KM12 colon was 102%.
`Cc1ccc(S(=O)(=O)N/N=C2\CC3CCC2C3)cc1` (configuration not stated): the growth is 107% in the assay with BT-549 breast; 103% in the assay with MDA-MB-435 melanoma; 106% in the assay with SW-620 colon; 97% in the assay on MCF7 breast; 103% in the assay with HCT-116 colon; 120% in the assay on HCC-2998 colon. The growth in the assay on KM12 colon was 105%.

Values taken from PubChem BioAssay (NCI).
